In all, about 33,000 sequences were measured (“E-score (-0.5 to 0.5)”: median about -0.04, highest 2% from about 0.36 on). What follows is part of a selection rich in the highest values, with near analogues and random picks from the rest.
Target: T1, Hmlalpha2 (UniProt P0CY09)
T1 sequence: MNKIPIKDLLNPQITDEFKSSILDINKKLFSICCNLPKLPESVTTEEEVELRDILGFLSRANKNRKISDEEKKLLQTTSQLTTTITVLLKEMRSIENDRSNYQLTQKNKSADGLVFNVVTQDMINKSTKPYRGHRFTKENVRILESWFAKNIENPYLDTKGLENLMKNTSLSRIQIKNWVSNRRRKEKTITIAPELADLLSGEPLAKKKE
Assay: PBM E-score (8-mer binding enrichment) (E-score (-0.5 to 0.5)); higher = stronger / more preferred TF binding
Details: protein concentration: 200 nM; construct: GST-full length
Method: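 Universal 'all 10-mer' protein binding microarrays (Agilent AMADID 015681) probed with GST-tagged S. cerevisiae TFs (full-length or DBD) made by in vitro transcription/translation (PURExpress), about 100-200 nM. Bound TF was detected with fluorescent anti-GST. Each ungapped 8-mer (which stands for itself and its reverse complement) is scored by the PBM enrichment score (E-score), a modified Wilcoxon-Mann-Whitney statistic from -0.5 to +0.5, computed with the Universal PBM Analysis Suite. Scale: above 0.35 generally sequence-specific binding.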

Sequence	PBM E-score
GACATGAC	0.29
GAAAAACC	-0.0498
CACATGGG	-0.0456
CTACAAAA	0.0813
AGACATGG	0.21
AACATGGA	0.346
GAAGCTAA	-0.0677
CTGTAAAC	0.31
GAGGCTAC	-0.193
ATGAGGCC	-0.277
AGGCATTC	-0.265
ATGTGTAG	0.349
GCCGTGCA	0.0721
AGTATGTC	0.201
TCTTACAA	0.229
ATGTGTGA	0.202
CGTAGAAA	0.31
TCTTGTAA	0.439
GTCAACAC	0.358
TGGTCCAA	-0.192
AGAACCAT	0.116
CTCATGTA	0.454
ACTCTACT	0.0373
ACACGTAA	0.396
CCATGACC	-0.348

Sequence	PBM E-score
GGACATAA	0.05
AATCAACG	0.202
AAGATCAG	-0.187
CCGTAATC	-0.00299
GACACGTA	0.293
GTTAAAAA	0.369
CCGCGTTA	0.336
TATCAACA	0.365
CGTGTCAA	0.438
GAGCTCCC	-0.322
GACTCTGC	-0.314
CCGAATGC	-0.125
CCAGTAGG	-0.239
TATGTTGA	0.364
ACGGGGGG	-0.22
AGCGGTTC	-0.0786
ACACGTTA	0.408
CAGATTTC	-0.132
ACGTAAGT	0.216
CTTGTGTC	0.0968
ATTCAACA	0.352
ACAATTAC	0.376
AACGAACC	0.036
GTAATAAA	0.35
ATTACACC	0.382

Sequence	PBM E-score
CCCATATC	-0.145
AAAACACG	0.426
CATCTACA	0.338
GCTTACAC	0.362
CATGTTAC	0.41
GAACACGA	0.287
ATAATGTA	0.273
AGGCGATG	-0.128
GATACTCA	-0.0664
CCAAGTGC	-0.171
CCGTTAAA	0.125
AAGTAAAT	0.341
ACACGCTA	0.414
CAAACACG	0.314
ACACATGA	0.304
CATGTATA	0.466
CTCAACAC	0.382
GATTAACA	0.413
ACTTGTAG	0.0979
ATGAGGTA	0.136
AACGTAAT	0.379
CGTAATAA	0.378
TCTTAAGA	-0.132
ACGATTCC	-0.04
GGCGTAAA	0.217

Sequence	PBM E-score
ATTCTGCA	-0.0444
CGACGTTA	0.231
TTTACAAA	0.412
TCGACTCA	0.0619
ACGTACAA	0.273
GGGGAGTA	-0.225
CCACCAGG	-0.268
CACATTAC	0.375
GATCTACA	0.345
ATTGTTGG	0.151
AATGATAT	0.0696
AATTAACC	0.104
AAACGATG	0.0541
AGTACACA	0.387
AGACATGC	0.171
ATCACACA	0.228
TCACATCA	0.00787
GAAACCAA	0.00698
AATACATA	0.444
CGCATTAC	0.214
TGGATCCA	-0.063
CAACACCA	0.207
CAAACATG	0.34
ATGTGTAA	0.452
ATCCACAT	0.158

Sequence	PBM E-score
AAAACACA	0.333
AATAACAC	0.396
GGACCTTA	-0.238
TATTAACA	0.428
ACCGCTGG	-0.228
AACGTGTC	0.263
AACATGAT	0.439
ACAACAGG	0.155
GGTCCGGA	-0.0474
CTGTGTTC	0.304
AGAAGGAA	-0.351
ACCCTGAT	-0.3
GCGCAAGA	-0.0432
ACGTAACC	0.22
ATGTAATA	0.48
CTCCAGGC	-0.185
AGTGTTAA	0.374
AGGGCCCA	-0.239
ACTAACAC	0.293
CACCTCAC	0.0105
ACTCTGTA	0.204
ACGCGATA	0.324
GTCTTGTA	0.306
CGAAGAAG	-0.0393
CACGTTAG	0.113

Sequence	PBM E-score
CGACATGA	0.319
GCTGTCCA	-0.0572
AACACACA	0.391
ACGGGTTG	-0.15
CAACTGCG	-0.126
CCGGCGGA	-0.234
GAATGTTA	0.287
CCACTACA	0.212
GGCATGTA	0.439
AAACACCG	0.196
TTACATAA	0.474
AAATCCGC	-0.125
AGGGTAAA	0.0323
CGCGTGTA	0.458
AGGGAGGC	-0.339
ATACATCA	0.334
ATGTTGAG	0.33
CCTATGTA	0.433
AGATGCCA	-0.254
AGTCAACA	0.269
GGTTGAAC	0.081
CTCTGCAA	-0.0611
AAGCCCTA	0.0656
GACATGTC	0.327
AGGTATGG	-0.317

Sequence	PBM E-score
CATTACCC	-0.00064
CACAAAGG	-0.0549
GTATAAAA	0.282
ATGGCGCC	-0.249
ATAACACC	0.259
CCCAAAGA	-0.0661
CTGTGTAC	0.35
CTGTTTAA	0.11
CCATTGCG	-0.262
AATACAGC	0.0849
CCTTAACA	0.291
CAACACGA	0.419
ACTTAACT	0.159
AGCATGAT	0.0873
CATTAGAG	-0.127
CACATGAC	0.267
CACTAGGA	-0.225
GAGGTCAA	-0.0488
AAAATACA	0.334
TCGTTGCA	0.0513
CGAGATCG	-0.0661
AGATTTAT	0.0596
